Source: PubChem BioAssay
Cruzain inh noDet – blocks cruzain activity in detergent-free assay | P25779 | purified cruzain, Z-FR-AMC fluorescence, no detergent | Potency, µM, actives largely listed as inhibitors | 2.3% of 200,000 active | AID 1476; further: nearly all actives have a fitted effect of over 40% in size
Target sequence (P25779 123-467 limits assumed): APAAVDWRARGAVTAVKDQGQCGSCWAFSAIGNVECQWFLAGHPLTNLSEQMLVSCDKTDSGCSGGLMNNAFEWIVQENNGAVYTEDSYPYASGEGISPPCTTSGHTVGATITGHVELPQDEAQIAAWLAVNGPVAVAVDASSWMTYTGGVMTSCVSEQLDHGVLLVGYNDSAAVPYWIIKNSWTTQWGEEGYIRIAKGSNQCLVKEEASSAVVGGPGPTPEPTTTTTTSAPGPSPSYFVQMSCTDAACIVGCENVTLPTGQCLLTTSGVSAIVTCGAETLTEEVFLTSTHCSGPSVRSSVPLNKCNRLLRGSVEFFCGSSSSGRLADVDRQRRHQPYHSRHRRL
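Detergent-free condition (0.00005% Triton X-100) in acetate buffer pH 5.5 with DTT. 1.5 nM enzyme and compound were pre-mixed 15 min, then 2 uM Z-FR-AMC substrate added; reaction progress from fluorescence change between first and third reads (60 s).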
Cruzain Triton – blocks cruzain activity in presence of Triton detergent | Potency, µM, usual class: inhibitors | P25779 | 0.43% of 200,000 active | purified cruzain, Z-FR-AMC fluorescence, 0.01% Triton; further: nearly all actives have a fitted effect of over 40% in size
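In this qHTS format, compounds are incubated with 1.5 nM cruzain for 15 min at room temperature before 2 uM Z-FR-AMC is added. Release of AMC is followed at 360/450 nm, and progress is taken as the 60 s fluorescence difference.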
Hits are given with their value; – = inactive; ? = inconclusive. In the library only some 2.4% were active in any assay of this set; here they are far more common. The call rests on the fitted dose curve; in most records, active means well fitted curve in the direction sought with a large enough effect; inconclusive means small, poorly fitted or top-dose-only effect, or another doubt; inactive means no such curve, though single readings can be large; an effect the other way counts as inactive or inconclusive.

SMILES	Cruzain inh noDet	Cruzain Triton
CCCc1nn2c(=O)cc(COC(=O)c3ccccc3NC(=O)C3CCCCC3)nc2s1	–	–
CCOc1ccc(C2=Nn3c(nnc3-c3ccccc3)SC2)cc1Cl	20µM	–
O=C(Nc1ccc(Cl)cc1)c1ccc2c(c1)N(Cc1ccccc1)C(=O)c1ccccc1S2(=O)=O	?	–
CCOC(=O)C1CCCCN1S(=O)(=O)c1csc(C(N)=O)c1 (stereo not drawn)	–	–
CCn1c(C(=O)NCc2ccc(F)cc2)cc2oc3ccccc3c21	–	–
Nc1nc(N2CCCCC2)nc(N(c2ccccc2)c2ccccc2)n1	–	–
Cn1c(SCc2ccccc2Cl)nc(=O)c2c1NC(=O)CC2c1cc(F)ccc1F (stereo not drawn)	–	–
c1ccc2c(Nc3nc(N4CCOCC4)c4ccccc4n3)cccc2c1	–	–
Cc1cccc(-n2c(=O)c3c(c4cc(C)ccc4n3C)n(CC(=O)Nc3ccc(C)cc3C)c2=O)c1	–	–
COc1ccc(-c2nc(-c3ccc(Br)o3)no2)cc1	–	–
CC(C)NC(=S)N/N=C/c1sc(N2CCCCC2)nc1-c1cccs1	31.6µM	–
CC(C)c1cccc(C(C)C)c1NC1=NS(=O)(=O)c2ccccc21	–	–
COc1ccc(-c2c(C#N)c(SCC(=O)c3cc4ccccc4oc3=O)nc(C)c2C(=O)Nc2ccccc2)cc1	?	–
Cc1cc(OCc2ccc(C(=O)NN=C3CCCC3)cc2)ccc1Cl	?	–
COc1ccccc1NC(=O)CSc1nc2ccccc2cc1Cc1ccccc1	20µM	–
CCC(C)NC(=O)CCCN1C(=O)CCn2nc(-c3cccn3C)cc21 (stereo not drawn)	–	–
COc1cccc(NC(=O)/C(C#N)=C/c2c(C)n(Cc3ccc(Cl)cc3)c3ccccc23)c1	6.3µM	–
Cc1ccc(-n2c(C)cc(/C=N/NC(=O)CC3(C)OCCO3)c2C)cc1	–	–
Cc1nn2cc(-c3ccc(Cl)cc3)nc2s1	?	–
CCOC(=O)c1c(C)[nH]c(C(=O)CSc2ccc(Cl)cc2)c1C	?	–
COc1ccccc1NC(=O)CSc1ncc2c(n1)-c1ccccc1N(Cc1ccccc1C)S2(=O)=O	7.94µM	–
Cc1ccccc1-n1nc(C(=O)c2cccs2)cc(-c2nc3ccccc3[nH]2)c1=N	25µM	–
CCCCCC1OC1C/C=C\C/C=C\C/C=C\CCCC(=O)O (stereo not drawn)	–	–
COc1ccccc1C(=O)NCCc1nc2ccccc2n1C	10µM	?
COC(=O)c1ccc(NC(=O)CSc2nc(=O)n(Cc3ccco3)c3c2CCC3)cc1	–	–
SMILES	Cruzain inh noDet	Cruzain Triton
Cc1ccc(S(=O)(=O)c2cc3c(=O)n4cc(C)ccc4nc3n(CC3CCCO3)c2=N)cc1 (stereo not drawn)	–	–
Cc1ccc(C)c(S(=O)(=O)c2cn(Cc3ccccc3)c3cc(F)c(F)cc3c2=O)c1	25.1µM	–
O=C(c1ccccc1)N1CCc2cc(CNS(=O)(=O)c3ccc(Cl)s3)ccc21	–	–
COC(=O)N/N=C/c1ccc(-c2cccc(Cl)c2)o1	–	–
CC(C)N(C#N)c1nc(N2CCOCC2)nc(N2CCOCC2)n1	–	–
CCCN(C(=O)Cc1nc(-c2ccc(OC)cc2)no1)c1ccccc1C	–	–
Cc1ccc(Nc2c(-c3c[nH]c4ccccc34)nc3cc(C)ccn23)cc1	?	–
O=C(COc1ccccc1F)Nc1ccc2nc(SCC(=O)N3CCCC3)sc2c1	–	–
CCc1ccc(CNC(=O)c2ccc(Cn3c(=O)c4cccn4c4cccnc43)cc2)cc1	–	–
COc1ccc(OCC(O)CN2CCC(CN3C(=O)c4cccc5cccc(c45)C3=O)CC2)cc1 (stereo not drawn)	–	–
CCOC(=O)CC(NC(=O)c1cc2c(=O)n3cccc(C)c3nc2s1)c1ccc(OCC)c(OC)c1 (stereo not drawn)	?	–
CCc1ccc2[nH]c3nc(SCc4nnc(-c5ccc(C)cc5)o4)nnc3c2c1	13µM	–
CCCOc1ccc(C(=O)Nc2ccc(Cl)c(-c3nc4ncccc4o3)c2)cc1	–	–
CC1=C(C(=O)Nc2ccccc2C)C(c2cccs2)n2nc(SCc3ccccc3)nc2N1 (stereo not drawn)	25µM	–
CC[C@](N)(CCC(=O)O)C(=O)O	–	–
Cc1ccc(CCNC(=O)c2nn(C)c3c2CSc2ccccc2-3)cc1	–	–
O=C(CCn1c(=O)c2cccn2c2cccnc21)NCc1cccc(Br)c1	–	–
COc1ccc(CNC(=O)CSc2nc(-c3ccccc3)cc(-c3cccs3)c2C#N)cc1	10µM	–
Cc1ccc2c(CC(=O)Nc3ccc(S(=O)(=O)N4CCCC(C)C4)cc3)coc2c1 (stereo not drawn)	?	–
Nc1ccc2nc(-c3ccc(Cl)cc3)[nH]c2c1	20µM	?
CC1=C(C(=O)O)N2C(=O)C(NC(=O)C(N)c3ccccc3)C2SC1 (stereo not drawn)	–	–
Cc1nc(SCC(=O)c2cc3ccccc3oc2=O)c(C#N)c(-c2ccccc2)c1C(=O)Nc1ccccc1	20µM	–
CC(=O)Nc1nc(C)c(-c2csc(Nc3ccc(O)cc3)n2)s1	12.6µM	–
Cc1cccc(-n2cc(-c3ccccc3)nc2SCC(=O)Nc2ccccc2Cl)c1	–	–
COc1cccc(NC(=O)CCc2nc(-c3cc(OC)c(OC)c(OC)c3)no2)c1	?	–
SMILES	Cruzain inh noDet	Cruzain Triton
COc1cccc(NC(=O)CC2NCCNC2=O)c1 (stereo not drawn)	–	–
CC(C)CC(c1nnnn1Cc1cccs1)N1CCN(c2nc3ccccc3s2)CC1 (stereo not drawn)	32µM	–
O=c1c2ccccc2nc(SCc2cc([N+](=O)[O-])cc3c2OCOC3)n1-c1ccccc1	12.6µM	–
Cc1ccc(S(=O)(=O)Nc2ccc3c(c2)c2c(n3S(=O)(=O)c3ccc(C)cc3)CCCC2=O)cc1	7.9µM	–
COc1ccc(N2CCN(c3c4c(nc5nncn35)CCC4)CC2)cc1	–	–
Cc1ccc(-c2nc3ccccc3s2)cc1NC(=S)NC(=O)c1cccc2ccccc12	6.3µM	–
Cc1cccc(NC(=O)CSc2nnc3c4ccccc4n(C)c3n2)c1	–	–
COc1ccc(NC(=O)C2CCN(C3=NS(=O)(=O)C(c4ccc(C)c(C)c4)=C3C)CC2)cc1OC	?	–
O=C(CNC(=O)c1ccc(F)cc1)OCc1cc(=O)n2ccsc2n1	–	–
Cc1cc2cc(CN(Cc3cccs3)C(=S)NCc3ccco3)c(=O)[nH]c2cc1C	?	–
CCOC(=O)c1c(-c2cccc([N+](=O)[O-])c2)csc1NC(=O)CCCOc1ccccc1	32µM	–
CCCn1c(-c2ccc(F)cc2)nc2c(NCCCN(CCO)CCO)nc(C)nc21	–	–
COc1ccc2nc(SCC(=O)Nc3ccc(S(=O)(=O)N4CCCC4)cc3)c(C#N)cc2c1	13µM	–
